This is part of a sample that, as a whole, favours compounds with a hit. Of some 83,000 tested, about 20% had one in any assay.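 Percent growth is the endpoint: 0 to 100 indicates growth inhibition (40 means 60% inhibition), 0 means no net growth, and negative values indicate cell death.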 Calls of active or inactive are those of the source. How the source made its calls: active means growth percent below 10; inactive means the rest.
Key:
Assay in all cases: NCI-60 one-dose screen, 48 h (100 = growth as untreated, 0 = no growth, -100 = all killed)
Settings in all cases: 10 µM unless noted
NCI-H23 lung = system: NCI-H23 lung
NCI-H226 lung = system: NCI-H226 lung
NCI-H322M lung = system: NCI-H322M lung
HOP-62 NSCLC = system: HOP-62 NSCLC
NCI-H460 lung = system: NCI-H460 lung
NCI-H522 lung = system: NCI-H522 lung
A549/ATCC NSCLC = system: A549/ATCC NSCLC
786-0 renal = system: 786-0 renal
DU-145 prostate = system: DU-145 prostate
K-562 leukemia = system: K-562 leukemia
MALME-3M melanoma = system: MALME-3M melanoma
MDA-MB-231 breast = system: MDA-MB-231 breast
RXF 393 renal = system: RXF 393 renal
SF-268 CNS = system: SF-268 CNS
SF-295 CNS = system: SF-295 CNS
SF-539 CNS = system: SF-539 CNS
UACC-257 melanoma = system: UACC-257 melanoma
M14 melanoma = system: M14 melanoma
HCT-15 colon = system: HCT-15 colon
COLO 205 colon = system: COLO 205 colon

Measured: growth

COc1ccc2nccc(/C=C/c3ccnc4ccc(OC)cc34)c2c1
inactive: NCI-H23 lung 104% | NCI-H226 lung 131% | NCI-H322M lung 120% | HOP-62 NSCLC 114% | NCI-H460 lung 100% | NCI-H522 lung 112% | A549/ATCC NSCLC 66.1% | 786-0 renal 105% | DU-145 prostate 104% | K-562 leukemia 52.5% | MALME-3M melanoma 146% | MDA-MB-231 breast 114% | RXF 393 renal 37.4% | SF-268 CNS 71.3% | SF-295 CNS 129% | SF-539 CNS 106% | UACC-257 melanoma 153% | M14 melanoma 110% | HCT-15 colon 101%

C=C(C)[C@@H]1C[C@H](O)Cc2cc(Cl)cc(Cl)c2N1
inactive: NCI-H23 lung 103% | NCI-H226 lung 100% | NCI-H322M lung 100% | HOP-62 NSCLC 96.6% | NCI-H460 lung 110% | NCI-H522 lung 92.8% | A549/ATCC NSCLC 94.2% | 786-0 renal 100% | DU-145 prostate 108% | K-562 leukemia 103% | MALME-3M melanoma 108% | MDA-MB-231 breast 93.6% | RXF 393 renal 101% | SF-268 CNS 102% | SF-295 CNS 104% | SF-539 CNS 94.5% | UACC-257 melanoma 104% | M14 melanoma 110%

O=C1OC(c2ccc(-c3ccccc3)cc2)=C/C1=C/c1cccs1
inactive: NCI-H23 lung 88.6% | NCI-H226 lung 63.6% | NCI-H322M lung 99.7% | HOP-62 NSCLC 101% | NCI-H460 lung 105% | NCI-H522 lung 63% | A549/ATCC NSCLC 83.6% | 786-0 renal 90.3% | DU-145 prostate 103% | K-562 leukemia 87.8% | MALME-3M melanoma 98.2% | MDA-MB-231 breast 75.3% | RXF 393 renal 84.6% | SF-268 CNS 88.5% | SF-295 CNS 95.8% | SF-539 CNS 106% | UACC-257 melanoma 106% | M14 melanoma 90.3% | HCT-15 colon 98.1%

N#Cc1ccc(NC(=O)Nc2ccc(Oc3ccc(NC(=O)Nc4ccc(C#N)cc4)cc3)cc2)cc1
active: NCI-H23 lung -0.877% | NCI-H522 lung -33.4% | K-562 leukemia 0.451%
inactive: NCI-H226 lung 42.5% | NCI-H322M lung 61.8% | HOP-62 NSCLC 31.6% | NCI-H460 lung 18.9% | A549/ATCC NSCLC 26.9% | 786-0 renal 30.3% | DU-145 prostate 35.3% | MALME-3M melanoma 54.4% | MDA-MB-231 breast 53.5% | RXF 393 renal 83.2% | SF-268 CNS 42.1% | SF-295 CNS 23.7% | SF-539 CNS 71% | UACC-257 melanoma 37% | M14 melanoma 26.2% | HCT-15 colon 32.1%

O=C(Nc1ccc(Oc2ccc(NC(=O)Nc3ccc([N+](=O)[O-])cc3)cc2)cc1)Nc1ccc([N+](=O)[O-])cc1
inactive: NCI-H226 lung 24.4% | NCI-H322M lung 22.6% | DU-145 prostate 17.3% | MDA-MB-231 breast 35.1% | RXF 393 renal 28.7% | SF-268 CNS 19.7% | SF-295 CNS 22% | SF-539 CNS 24.9% | HCT-15 colon 10.3%
active: NCI-H23 lung -17.8% | HOP-62 NSCLC -25% | NCI-H460 lung 2.83% | NCI-H522 lung -15.3% | A549/ATCC NSCLC 7.01% | 786-0 renal -1.95% | K-562 leukemia -4.47% | MALME-3M melanoma -3.45% | UACC-257 melanoma -20.9% | M14 melanoma 5.41%

O=C(O)c1ccc(NC(=O)c2cccc(Nc3ccnc(C(F)(F)F)c3)c2)cc1
inactive: NCI-H23 lung 102% | NCI-H226 lung 99.8% | NCI-H322M lung 101% | HOP-62 NSCLC 107% | NCI-H460 lung 107% | NCI-H522 lung 87% | A549/ATCC NSCLC 106% | 786-0 renal 97.9% | DU-145 prostate 116% | K-562 leukemia 105% | MALME-3M melanoma 93.5% | MDA-MB-231 breast 110% | RXF 393 renal 103% | SF-268 CNS 104% | SF-295 CNS 88.8% | SF-539 CNS 106% | UACC-257 melanoma 98.7% | M14 melanoma 95.6% | HCT-15 colon 96.5%

NC(=O)SCC(=O)Nc1ccccc1-c1ccccc1
inactive: NCI-H23 lung 97.2% | NCI-H226 lung 117% | NCI-H322M lung 106% | HOP-62 NSCLC 116% | NCI-H460 lung 116% | NCI-H522 lung 50.1% | A549/ATCC NSCLC 91.7% | 786-0 renal 95.5% | COLO 205 colon 95.3% | K-562 leukemia 103% | MALME-3M melanoma 158% | MDA-MB-231 breast 99.7% | RXF 393 renal 138% | SF-295 CNS 109% | SF-539 CNS 89.5% | UACC-257 melanoma 85.7% | M14 melanoma 97.7% | HCT-15 colon 107%

O=C(CSc1nc2c(n1Nc1ccccc1)-c1ccccc1SC2)Nc1nc(-c2ccc(Cl)cc2)cs1
inactive: NCI-H23 lung 53% | NCI-H226 lung 92% | NCI-H322M lung 91.1% | HOP-62 NSCLC 62.3% | NCI-H460 lung 77% | NCI-H522 lung 65.2% | A549/ATCC NSCLC 25.7% | 786-0 renal 71.5% | DU-145 prostate 73.5% | K-562 leukemia 78% | MALME-3M melanoma 64.2% | MDA-MB-231 breast 75.1% | RXF 393 renal 98.8% | SF-268 CNS 47.2% | SF-295 CNS 45.3% | SF-539 CNS 70.2% | UACC-257 melanoma 89.5% | M14 melanoma 59.9% | HCT-15 colon 77.4%
